Inconclusive results are not listed. A call without a number means that no potency is given here. Active and inactive are the calls of the source. Calls come from the whole dose curve.
test: Validation screen for inhibitors of Lassa infection (AID 463096); conditions: Lassa virus infection, cell-based; series mostly up to 46.1 µM
Potency is the fitted concentration of half-maximal effect.

Structure (SMILES)	Potency
C=Cc1c(C)c2cc3[nH]c(cc4nc(cc5nc(cc1[nH]2)C(C)=C5CCC(=O)O)C(CCC(=O)O)=C4C)c(C)c3C=C	inactive
O=C(CCCN1CCC(O)(c2cccc(C(F)(F)F)c2)CC1)c1ccc(F)cc1	inactive
C[C@]12C=CC(=O)C=C1CC[C@H]1[C@@H]3C[C@@H](O)[C@](O)(C(=O)CO)[C@@]3(C)C[C@H](O)[C@@]12F	inactive
COc1ccc(CN(CCN(C)C)c2ccccn2)cc1	inactive
OCCN1CCN(CCCN2c3ccccc3C=Cc3ccccc32)CC1	inactive
CCn1ccnc1CC1COc2ccccc2O1 (stereo not given)	inactive
c1cc(CN2CCCCC2)cc(OCCCNc2nc3ccccc3s2)c1	inactive
CC1=C(CC(=O)O)c2cc(F)ccc2/C1=C\c1ccc(S(C)(=O)=O)cc1	inactive
COc1ccccc1N1CCN(CCCNc2cc(=O)n(C)c(=O)n2C)CC1	inactive
Nc1c2c(nc3ccccc13)CCCC2	inactive
CCCCNc1c(C(=O)OCC)c(C)nc2c1cnn2CC	inactive
c1ccc([C@H]2CN3CCSC3=N2)cc1	inactive
Fc1ccc(C(c2ccc(F)cc2)N2CCN(C/C=C/c3ccccc3)CC2)cc1	inactive
Cc1[nH]c(=O)c(C#N)cc1-c1ccc2nccn2c1	inactive
CCCCC1C(=O)N(c2ccccc2)N(c2ccccc2)C1=O	inactive
CN(C)C/C=C(/c1ccc(Br)cc1)c1cccnc1	inactive
COc1cc(C(=O)OCCCN2CCCN(CCCOC(=O)c3cc(OC)c(OC)c(OC)c3)CC2)cc(OC)c1OC	inactive
O=C(Nc1ccc([N+](=O)[O-])cc1Cl)c1cc(Cl)ccc1O	5.01 µM (active)

Structure (SMILES)	Potency
CC(C)NCC(O)COc1ccc(COCCOC(C)C)cc1 (stereo not given)	inactive
CN1CCC(=C2c3ccccc3CC(=O)c3sccc32)CC1	inactive
CCOC(=O)C1=C[C@]2(CC)CCCN3CCc4c(n1c1ccccc41)[C@@H]32	inactive
OCc1cc(C(O)CNCCCCCCOCCCCc2ccccc2)ccc1O (stereo not given)	inactive
NC(N)=NCCC[C@H](N)C(=O)O	inactive
COC(=O)[C@@H](N)Cc1ccc(O)c(O)c1	inactive
Cc1ccc(=O)n(-c2ccccc2)c1	inactive
Nc1ccn([C@H]2CC[C@@H](CO)O2)c(=O)n1	inactive
Cn1cnc2c1c(=O)[nH]c(=O)n2C	inactive
O=C(O)CP(=O)(O)O	inactive
CN(C(=O)CCCOc1ccc2[nH]c(=O)ccc2c1)C1CCCCC1	inactive
CN(C)CCCN1c2ccccc2Sc2ccccc21	inactive
CN(C)CCOC(c1ccccc1)c1ccccc1	inactive
C[N+](C)(C)CCOC(=O)CCC(=O)OCC[N+](C)(C)C	inactive
C[C@]12CC[C@@H]3c4ccc(O)cc4CC[C@H]3[C@@H]1CCC2=O	inactive
O=C(O)CN(CCOCCOCCN(CC(=O)O)CC(=O)O)CC(=O)O	inactive
CC(C(O)c1ccc(O)cc1)N1CCC(Cc2ccccc2)CC1 (stereo not given)	inactive

— PubChem BioAssay (NCATS)
